# Unmarked numbers belong to inactive results.
# What was measured:
# [1] = system: Sporothrix brasiliensis CBS 133006; assay: growth inhibition relative to untreated control; higher = more growth inhibition (more antifungal activity), active = 80 or more; extreme values may be limits of the assay; conditions: 1 µM; 48 h
# Method in brief: (§1)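 Yeast-form cells of the reference isolates (grown 7 days in brain heart infusion broth with 2% glucose at 36°C) were exposed at 1 x 10^5 CFU/ml to library compounds at a final 1 μM for 48 h at 35°C in 5% CO2. Growth was checked by visual inspection under an inverted light microscope and quantified by spectrophotometric readings. The value is percent growth inhibition relative to untreated control. Runs were in quadruplicate.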
# [2] = system: Sporothrix schenckii ATCC 32286; assay: as above; conditions: 1 µM; 48 h
# Method in brief: as §1
SMILES,growth inhibition [1] [%],growth inhibition [2] [%]
O=C(NCCc1c[nH]c2ccccc12)c1cc2ccccc2oc1=O,17.8,4.5
c1ccc(C[C@@H]2CN(c3nccc(Oc4ccc(-n5ccnc5)cc4)n3)CCN2)cc1,10.2,9.5
O=C(NCCN1CCCC1)c1cc(NCCCCN2CCC(F)(F)CC2)nc2ccc(Cl)cc12,2.75,8.5
COc1ccc(C2CC(c3cccs3)=NN2C(=O)c2ccco2)cc1OC (stereo not given),0,18.8
FC(F)(F)c1cc(NCCc2ccccc2)nc(-c2ccccn2)n1,10,9.75
Cc1nn2c(O)c3c(nc2c1-c1ccc(F)cc1)CCCC3,7,6.5
CCCn1nnc(NC(=O)COc2ccc(C3CCCCC3)cc2)n1,13.2,0.5
Nc1ncnc2[nH]nc(Cc3cccc4ccccc34)c12,6.25,0
Cc1cc(C)n(-c2ccc(NC(=O)C3CCN(Cc4cnc(C)s4)CC3)cc2)n1,5.5,1.25
Nc1nc(N)c2c3c(sc2n1)CN(Cc1ccccc1)CC3,21.5,11
COCC(C)NC(=O)CSc1ncnc2sc(-c3ccccc3)cc12 (stereo not given),17.8,14.2
CO[C@H]1/C=C\O[C@@]2(C)Oc3c(C)c(O)c4c(O)c(/c(=C/NN5CCN(C)CC5)c(O)c4c3C2=O)=N\C(=O)/C(C)=C\C=C/[C@H](C)[C@H](O)[C@@H](C)[C@@H](O)[C@@H](C)[C@H](OC(C)=O)[C@@H]1C,3,11.2
O=C([C@@H](c1ccc(Cl)cc1)c1cccnc1)N1CCN(c2ccc(C(F)(F)F)cc2)CC1,25.2,2
CCOC(=O)c1c(NC(=O)c2c(F)c(F)c(F)c(F)c2F)sc(C(N)=O)c1C,13.8,0
Cn1ccnc1CNCCS(=O)(=O)c1cccc(Nc2ccc(-c3cccc(F)c3)cn2)c1,4.25,0
CC(C(=O)Nc1ccc2oc(-c3ccncc3)nc2c1)c1ccccc1 (stereo not given),15.2,0.5
CCCc1ccc(S(=O)(=O)Nc2ccc(CN3CCN(CC4CC4)CC3)cc2)cc1,25.5,2.25
FC(F)(F)c1cnc(Sc2nnc(-c3ccncc3)o2)c(Cl)c1,3.5,0
CNC(=O)c1nn(C)c2c1C(C)(C)Cc1cnc(Nc3ccc(N4CCN(C)CC4)cc3)nc1-2,37.5,1.25
Cc1nn(C)cc1C(C)Nc1nncc(-c2ccc(C(F)(F)F)cc2)n1 (stereo not given),16,4.75
CCOC(=O)c1cc(-c2csc(Nc3c(C)cc(C)cc3C)n2)on1,10.5,3.75
Cc1ccc2cc(C3NC(=O)c4ccccc4N3)c(Cl)nc2c1 (stereo not given),8,4
FC(F)(F)c1ccc(N(c2cccnc2)C2CCN(c3ccc(C(F)(F)F)cn3)CC2)cc1,0,0
CCCCCCCCCCCCCCCCOP(=O)([O-])OCC[N+](C)(C)C,24.8,0

SMILES,growth inhibition [1] [%],growth inhibition [2] [%]
COc1cccn2c(C(=O)N3CCCCC3)c(C(F)(F)F)nc12,8.75,5
CC(=O)NCC1CN(c2ccc(-c3ccc(CO)cc3)c(F)c2)C(=O)O1 (stereo not given),4,13.2
Cc1ccc(C(=O)Nc2ccc(S(=O)(=O)O)c3cc(S(=O)(=O)O)cc(S(=O)(=O)O)c23)cc1NC(=O)c1cccc(NC(=O)Nc2cccc(C(=O)Nc3cc(C(=O)Nc4ccc(S(=O)(=O)O)c5cc(S(=O)(=O)O)cc(S(=O)(=O)O)c45)ccc3C)c2)c1,28,19
CCC(Sc1nc2ccccc2o1)C(=O)Nc1nnc(C)s1 (stereo not given),16,3.25
CC(C)(C(=O)Nc1ccc(F)cc1)n1cc(-c2ccccc2F)cn1,0,11
CCOC(=O)NC(=O)c1ccsc1NC(=O)c1nc2ccccc2s1,32.8,2.25
CC(C)(CN)c1nc(-c2ccc(Cl)c(O)c2)c(-c2ccnc(N)n2)[nH]1,7,21.8
CC(C)n1nc(-c2cc3c(Cl)cccc3[nH]2)c2c(N)ncnc21,15,16.8
CC(=O)NC[C@@H]1CN(c2ccc(N3CCOCC3)c(F)c2)C(=O)O1,1.75,12.5
NCCC(O)C(=O)N[C@@H]1C[C@H](N)[C@@H](OC2O[C@H](CN)[C@@H](O)[C@H](O)[C@H]2O)[C@H](O)C1OC1O[C@H](CO)[C@@H](O)[C@H](N)[C@H]1O (stereo not given in full),9.25,1
Nc1cccnc1Nc1ccc(Cl)cc1,13.8,0
CC1COC2(CCN(c3nc(=O)c4cc(C(F)(F)F)cc([N+](=O)[O-])c4s3)CC2)O1 (stereo not given),15,1.5
c1ccc(Oc2ccc(-c3cc(N4CCOCC4)[nH]n3)cc2)cc1,4.25,8
CCCCc1ccc(NC(=O)Nc2ccc(O[C@H]3CCCC[C@@H]3N(C)c3ccccc3)c(F)c2)cc1,0,4.25
CC(C)(C)c1cc(C(=O)N2CCN(c3nccnc3C#N)CC2)n(Cc2ccccc2)n1,25.8,15.8
Cc1nc(-c2ccccn2)nc(NCCc2ccc(S(C)(=O)=O)cc2)c1Cl,13,0
Cc1cc(C)nc(-n2nc(C)cc2Nc2ccccc2)n1,17.2,1
FC(F)(F)c1cccc(-c2nc3c(NCc4ccncc4)nccc3[nH]2)c1,38,4
COc1ccc(-c2cc(NC(=O)c3ccc(F)cc3Cl)ccc2OC)cc1,0,6.75
Cc1nn(C(=O)Nc2cccc(C(F)(F)F)c2)c(C)c1Sc1ncccn1,28.2,15.2
N#Cc1nc(-c2ccccc2F)oc1NCCc1ccccc1,3.75,0
Nc1ncc(-c2cn[nH]c2)cc1-c1nc2cc(Cl)cnc2[nH]1,12,11
Cc1ccc(NC(=O)c2nc[nH]c2C(=O)Nc2nc3ccccc3[nH]2)c(C)c1,17.8,1.25
COc1ccc(CCN2CCC(NCc3cccc(N(C)C)c3)CC2)cc1,29,9.75

SMILES,growth inhibition [1] [%],growth inhibition [2] [%]
N#Cc1nc(-c2ccccc2)oc1S(=O)(=O)c1ccc(Cl)cc1,48.8,6.25
Cc1cc2ccccc2n1CC(=O)N1CC(C(=O)N2CCCCC2)Oc2ccccc21 (stereo not given),14.8,10.8
Cc1cccc(Cn2ccc(NC(=O)c3ccc4c(c3)OCO4)n2)c1,7.5,7.25
Cc1cc(C(=O)Nc2ccc(-c3ccccc3)cc2)no1,1.75,17
Cc1ccccc1C(=O)N1N=C(Nc2ccccc2)SC1(C)C,10.5,16
C[C@H](C(N)=O)N1CCCC[C@H]1c1ccc(OCc2cccc(F)c2)cc1,6.5,10
O=C(Nc1nc(-c2ccccn2)cs1)c1cncn1-c1ccccc1,17.5,15.2
Cc1ccc(S(=O)(=O)Nc2ccc(CN3CCN(C(=O)c4cccc(C#N)c4)CC3)cc2)cc1,2,0.5
O=C(NC1CCN(c2ccnc3ccccc23)C1)c1cccc(C(F)(F)F)c1 (stereo not given),0,1.5
CC(Oc1ccccc1)C(=O)Nc1nc(-c2ccccn2)cs1 (stereo not given),18,0
Brc1c(-c2ccc3c(c2)OCO3)nc2ncccn12,19.5,27.8
O=C(Nc1cccc(Cl)c1)c1cnc(N2CCN(c3ccncc3)CC2)c(Cl)c1,0.75,1.5
CCOc1ccccc1NC(C)C(=O)Nc1cc(C(F)(F)F)ccc1N1CCOCC1 (stereo not given),27.8,0
Cc1ccc2nc(C)c(-c3ccn(Cc4ccccc4)n3)n2c1,44.8,36.5
COc1ccc(-c2nc(-c3cccc(NC(=O)Cc4ccc(F)cc4)c3)no2)cc1OC,6.25,4
Cc1cc(NC(=O)c2ccc(S(=O)(=O)N(Cc3ccccc3)C(C)C)cc2)no1,18.2,2.75
O=C(NC1=NCCS1)c1sc2cc(F)ccc2c1Cl,0.75,0
CO[C@@H](C(=O)N1Cc2[nH]nc(NC(=O)c3ccc(N4CCN(C)CC4)cc3)c2C1)c1ccccc1,16.2,1.5
CCc1ccccc1-n1c(C)cn2c3c(=O)n(C(C(=O)OC)C(C)C)c(=O)n(C)c3nc12 (stereo not given),15.8,0
COc1ccc(Nc2ccccc2NC(=O)c2ccc(O)nc2)cc1,14.2,4.25
CC(=O)N1CCc2cc3nc(C)cc(C)c3cc21,4,0
COc1cccc2c(C)nc(N=C(N)N)nc12,10,20.8

# Reference: the supplement of paper PMC7556523
